Results on 40 sequences are retold here after article PMC11006913.

Some targets named below: PITX2 (Homo sapiens, UniProt Q99697 72-157); HOXC9 (Homo sapiens, UniProt P31274 178-260, R193K); HOXA4 (Homo sapiens, UniProt Q00056 201-287).
Holding throughout (test): PBM; 200 nM protein, PBS
Holding throughout (details): dsDNA, one strand shown

For assay [1], the target named is HOXB9 (Homo sapiens, UniProt P17482 171-250).
The target in assay [2] is HOXB9 (Homo sapiens, UniProt P17482 171-250, R186Q).
Chain of HOXB9 (Homo sapiens, UniProt P17482 171-250, R186Q) (P17482 171-250 R186Q): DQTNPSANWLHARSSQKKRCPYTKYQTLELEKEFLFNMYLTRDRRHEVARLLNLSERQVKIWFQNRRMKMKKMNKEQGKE
For a further assay, the target named is T1, NKX2-6 (Homo sapiens, UniProt A6NCS4 118-204, R150C).
T1 sequence: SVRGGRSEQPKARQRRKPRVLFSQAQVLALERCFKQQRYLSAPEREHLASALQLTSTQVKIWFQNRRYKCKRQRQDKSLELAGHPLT

The next assay addresses T2, SIX6 (Homo sapiens, UniProt O95475 114-200, T139Q).
T2 sequence: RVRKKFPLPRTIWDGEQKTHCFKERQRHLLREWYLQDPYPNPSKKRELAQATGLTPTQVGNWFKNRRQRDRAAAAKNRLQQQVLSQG

The target of assay [3] is CRX (Homo sapiens, UniProt O43186 26-111, R41L).
Chain of CRX (Homo sapiens, UniProt O43186 26-111, R41L) (O43186 26-111 R41L): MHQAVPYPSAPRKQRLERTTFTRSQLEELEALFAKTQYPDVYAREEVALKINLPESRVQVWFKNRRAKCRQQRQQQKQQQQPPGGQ
The target of assay [4] is CRX (Homo sapiens, UniProt O43186 26-111, E42D).
Chain of CRX (Homo sapiens, UniProt O43186 26-111, E42D) (O43186 26-111 E42D): as the sequence (O43186 26-111 R41L) above, with L16R, E17D counted along it
Assay [5] deals with MSX2 (Homo sapiens, UniProt P35548 130-214, R199I).
Chain of MSX2 (Homo sapiens, UniProt P35548 130-214, R199I) (P35548 130-214 R199I): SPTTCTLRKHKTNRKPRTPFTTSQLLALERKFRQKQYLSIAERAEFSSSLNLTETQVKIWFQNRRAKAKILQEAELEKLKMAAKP
Assay [6] concerns the target ALX3 (Homo sapiens, UniProt O95076 139-225, N203Q).
Assay [7] addresses ALX3 (Homo sapiens, UniProt O95076 139-225).
Assay [8] has as its target ALX3 (Homo sapiens, UniProt O95076 139-225, L168Q).
Assay [9] addresses ALX3 (Homo sapiens, UniProt O95076 139-225, L168V).
Assay [10] has as its target ALX3 (Homo sapiens, UniProt O95076 139-225, N203S).
Assay [11] has as its target HOXD13 (Homo sapiens, UniProt P35453 263-343, T313R).
In assay [12] the target is HOXD13 (Homo sapiens, UniProt P35453 263-343).
Chain of HOXD13 (Homo sapiens, UniProt P35453 263-343) (P35453 263-343): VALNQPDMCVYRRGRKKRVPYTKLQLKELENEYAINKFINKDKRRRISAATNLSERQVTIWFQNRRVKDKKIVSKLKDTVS
Assay [13] addresses HOXD13 (Homo sapiens, UniProt P35453 263-343, T313A).
For assay [14], the target named is MSX2 (Homo sapiens, UniProt P35548 130-214).
Chain of MSX2 (Homo sapiens, UniProt P35548 130-214) (P35548 130-214): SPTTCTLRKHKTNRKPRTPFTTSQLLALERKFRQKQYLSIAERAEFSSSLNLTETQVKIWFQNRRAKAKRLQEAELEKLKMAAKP
For assay [15], the target named is MSX2 (Homo sapiens, UniProt P35548 130-214, F161Y).
Chain of MSX2 (Homo sapiens, UniProt P35548 130-214, F161Y) (P35548 130-214 F161Y): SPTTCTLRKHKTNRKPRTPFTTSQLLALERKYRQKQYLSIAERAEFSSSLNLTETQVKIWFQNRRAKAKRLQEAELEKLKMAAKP

Chain of HOXB9 (Homo sapiens, UniProt P17482 171-250) (P17482 171-250): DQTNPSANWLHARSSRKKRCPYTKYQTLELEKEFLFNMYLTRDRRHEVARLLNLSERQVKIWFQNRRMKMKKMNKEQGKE
Chain of HOXD13 (Homo sapiens, UniProt P35453 263-343, T313A) (P35453 263-343 T313A): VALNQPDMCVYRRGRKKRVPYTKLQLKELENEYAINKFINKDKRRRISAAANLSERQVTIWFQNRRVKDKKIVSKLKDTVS
Chain of ALX3 (Homo sapiens, UniProt O95076 139-225, L168V) (O95076 139-225 L168V): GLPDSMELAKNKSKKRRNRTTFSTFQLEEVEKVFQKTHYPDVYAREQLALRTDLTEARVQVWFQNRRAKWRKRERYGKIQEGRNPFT
Chain of ALX3 (Homo sapiens, UniProt O95076 139-225, N203S) (O95076 139-225 N203S): as the sequence (O95076 139-225 L168V) above, with V30L, N65S counted along it
Chain of ALX3 (Homo sapiens, UniProt O95076 139-225, N203Q) (O95076 139-225 N203Q): as the sequence (O95076 139-225 L168V) above, with V30L, N65Q counted along it
Chain of ALX3 (Homo sapiens, UniProt O95076 139-225, L168Q) (O95076 139-225 L168Q): as the sequence (O95076 139-225 L168V) above, with V30Q counted along it
Chain of HOXD13 (Homo sapiens, UniProt P35453 263-343, T313R) (P35453 263-343 T313R): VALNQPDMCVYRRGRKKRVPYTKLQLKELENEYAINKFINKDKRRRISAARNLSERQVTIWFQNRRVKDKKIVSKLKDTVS
Chain of ALX3 (Homo sapiens, UniProt O95076 139-225) (O95076 139-225): as the sequence (O95076 139-225 L168V) above, with V30L counted along it
Chain of HOXC9 (P31274 178-260 R193K): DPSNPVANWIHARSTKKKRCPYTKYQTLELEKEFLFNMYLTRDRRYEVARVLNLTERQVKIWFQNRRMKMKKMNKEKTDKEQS
Chain of HOXA4 (Q00056 201-287): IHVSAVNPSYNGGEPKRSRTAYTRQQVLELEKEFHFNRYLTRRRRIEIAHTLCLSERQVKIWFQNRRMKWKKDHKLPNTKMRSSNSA

On to AGAAATTA, for which the binding signal with HOXB9 [1] was 10.7 upbm affinity estimate (log intensity, higher = more binding, comparable within an allelic series); in the assay with HOXB9 [2], 10.5 upbm affinity estimate (log intensity, higher = more binding, comparable within an allelic series). For the sequence AAAGTGAG, the binding signal with NKX2-6 was 10.8 upbm affinity estimate (log intensity, higher = more binding, comparable within an allelic series). With AAGCAATA, the binding signal in the assay with HOXB9 [1] was 10.1 upbm affinity estimate (log intensity, higher = more binding, comparable within an allelic series); with HOXB9 [2], 10.1 upbm affinity estimate (log intensity, higher = more binding, comparable within an allelic series).

As to AGGTATCG, the binding signal with SIX6 is 11.1 upbm affinity estimate (log intensity, higher = more binding, comparable within an allelic series). On to CATTACTA, for which the binding signal was 10.6 upbm affinity estimate (log intensity, higher = more binding, comparable within an allelic series) in the assay with HOXB9 [1] and 10.5 upbm affinity estimate (log intensity, higher = more binding, comparable within an allelic series) with HOXB9 [2]. On to CATAATCG, for which the binding signal with HOXB9 [1] is 10.5 upbm affinity estimate (log intensity, higher = more binding, comparable within an allelic series); in the assay with HOXB9 [2], 10.3 upbm affinity estimate (log intensity, higher = more binding, comparable within an allelic series). On to AGGAATAA, for which the binding signal in the assay with HOXB9 [1] is 9.91 upbm affinity estimate (log intensity, higher = more binding, comparable within an allelic series); in the assay with HOXB9 [2], 9.78 upbm affinity estimate (log intensity, higher = more binding, comparable within an allelic series). Turning to AACATATG, the binding signal with HOXB9 [1] was 9.86 upbm affinity estimate (log intensity, higher = more binding, comparable within an allelic series); with HOXB9 [2], 9.84 upbm affinity estimate (log intensity, higher = more binding, comparable within an allelic series).

As for AAAATACC, the binding signal in the assay with HOXB9 [1] was 9.6 upbm affinity estimate (log intensity, higher = more binding, comparable within an allelic series); in the assay with HOXB9 [2], 9.45 upbm affinity estimate (log intensity, higher = more binding, comparable within an allelic series).

Take TAACTTAA: the binding signal with HOXB9 [1] is 10.2 upbm affinity estimate (log intensity, higher = more binding, comparable within an allelic series); with HOXB9 [2] it was 10.1 upbm affinity estimate (log intensity, higher = more binding, comparable within an allelic series). CGTTTAAA: the binding signal with HOXB9 [1] was 10.2 upbm affinity estimate (log intensity, higher = more binding, comparable within an allelic series); with HOXB9 [2] it was 9.99 upbm affinity estimate (log intensity, higher = more binding, comparable within an allelic series). Turning to TACTGTAA, the binding signal was 10.2 upbm affinity estimate (log intensity, higher = more binding, comparable within an allelic series) with HOXB9 [1] and 10.1 upbm affinity estimate (log intensity, higher = more binding, comparable within an allelic series) in the assay with HOXB9 [2]. Regarding AAATCTTA, the binding signal with HOXB9 [1] is 9.84 upbm affinity estimate (log intensity, higher = more binding, comparable within an allelic series); in the assay with HOXB9 [2] it was 9.77 upbm affinity estimate (log intensity, higher = more binding, comparable within an allelic series). For GATACCCA, the binding signal with SIX6 was 11.2 upbm affinity estimate (log intensity, higher = more binding, comparable within an allelic series). ACCGTGGA: in the assay with NKX2-6, the binding signal was 9.56 upbm affinity estimate (log intensity, higher = more binding, comparable within an allelic series). As for AATACAAT, the binding signal with HOXB9 [1] is 10 upbm affinity estimate (log intensity, higher = more binding, comparable within an allelic series); with HOXB9 [2] it was 9.98 upbm affinity estimate (log intensity, higher = more binding, comparable within an allelic series). For CGGATCAC, the binding signal with SIX6 is 11.1 upbm affinity estimate (log intensity, higher = more binding, comparable within an allelic series).

In the case of AGATACCC, the binding signal with SIX6 was 11.2 upbm affinity estimate (log intensity, higher = more binding, comparable within an allelic series).

In the case of GGCGATAA, the binding signal with HOXB9 [1] was 10.4 upbm affinity estimate (log intensity, higher = more binding, comparable within an allelic series); with HOXB9 [2], 10.3 upbm affinity estimate (log intensity, higher = more binding, comparable within an allelic series).

Consider ATTTAATC, for which the binding signal was 10.8 upbm affinity estimate (log intensity, higher = more binding, comparable within an allelic series) with HOXB9 [1]; 10.7 upbm affinity estimate (log intensity, higher = more binding, comparable within an allelic series) in the assay with HOXB9 [2]; 12.3 upbm affinity estimate (log intensity, higher = more binding, comparable within an allelic series) in the assay with CRX [3].

For TAAACTAA, the binding signal with HOXB9 [1] was 10.3 upbm affinity estimate (log intensity, higher = more binding, comparable within an allelic series); with HOXB9 [2] it was 10.1 upbm affinity estimate (log intensity, higher = more binding, comparable within an allelic series). As for ACATTACA, the binding signal with HOXB9 [1] is 10.6 upbm affinity estimate (log intensity, higher = more binding, comparable within an allelic series); with HOXB9 [2] it was 10.5 upbm affinity estimate (log intensity, higher = more binding, comparable within an allelic series). With CCCGCCAG, the binding signal in the assay with NKX2-6 is 9.62 upbm affinity estimate (log intensity, higher = more binding, comparable within an allelic series). Still for that read-out and setting: for GGCGGGAC the value was 9.37 upbm affinity estimate (log intensity, higher = more binding, comparable within an allelic series). As for ATATTTCC, the binding signal is 9.97 upbm affinity estimate (log intensity, higher = more binding, comparable within an allelic series) in the assay with HOXB9 [1] and 9.85 upbm affinity estimate (log intensity, higher = more binding, comparable within an allelic series) in the assay with HOXB9 [2]. Consider AATGCAAT, for which the binding signal was 10.3 upbm affinity estimate (log intensity, higher = more binding, comparable within an allelic series) with HOXB9 [1] and 10.2 upbm affinity estimate (log intensity, higher = more binding, comparable within an allelic series) with HOXB9 [2]. As to CATTTAAA, the binding signal with HOXB9 [1] is 10.7 upbm affinity estimate (log intensity, higher = more binding, comparable within an allelic series); with HOXB9 [2] it was 10.6 upbm affinity estimate (log intensity, higher = more binding, comparable within an allelic series).

For the sequence CTACTATA, the binding signal with HOXB9 [1] was 10.2 upbm affinity estimate (log intensity, higher = more binding, comparable within an allelic series); with HOXB9 [2], 10 upbm affinity estimate (log intensity, higher = more binding, comparable within an allelic series). Turning to AACTAATC, the binding signal with CRX [4] was 12.7 upbm affinity estimate (log intensity, higher = more binding, comparable within an allelic series). For the sequence GATTAAGA, in the assay with CRX [4], the binding signal is 12.7 upbm affinity estimate (log intensity, higher = more binding, comparable within an allelic series). Consider GATGATTA, for which the binding signal with MSX2 [5] was 11.1 upbm affinity estimate (log intensity, higher = more binding, comparable within an allelic series). Regarding GGGGGCGA, the binding signal with ALX3 [6] was 7.73 upbm affinity estimate (log intensity, higher = more binding, comparable within an allelic series); with ALX3 [7] it was 7.8 upbm affinity estimate (log intensity, higher = more binding, comparable within an allelic series); in the assay with ALX3 [8], 7.65 upbm affinity estimate (log intensity, higher = more binding, comparable within an allelic series); with ALX3 [9], 7.66 upbm affinity estimate (log intensity, higher = more binding, comparable within an allelic series); with ALX3 [10] it was 7.72 upbm affinity estimate (log intensity, higher = more binding, comparable within an allelic series). As for CCGTGCCG, the binding signal in the assay with ALX3 [6] was 7.7 upbm affinity estimate (log intensity, higher = more binding, comparable within an allelic series); in the assay with HOXD13 [11] it was 9.53 upbm affinity estimate (log intensity, higher = more binding, comparable within an allelic series); with HOXD13 [12] it was 9.45 upbm affinity estimate (log intensity, higher = more binding, comparable within an allelic series); in the assay with ALX3 [7], 7.7 upbm affinity estimate (log intensity, higher = more binding, comparable within an allelic series); in the assay with ALX3 [8], 7.76 upbm affinity estimate (log intensity, higher = more binding, comparable within an allelic series); with HOXD13 [13] it was 9.84 upbm affinity estimate (log intensity, higher = more binding, comparable within an allelic series). In addition, the binding signal with ALX3 [9] is 7.72 upbm affinity estimate (log intensity, higher = more binding, comparable within an allelic series); in the assay with ALX3 [10], 7.71 upbm affinity estimate (log intensity, higher = more binding, comparable within an allelic series). ACCCTGCC: the binding signal in the assay with HOXD13 [11] is 9.6 upbm affinity estimate (log intensity, higher = more binding, comparable within an allelic series); with HOXD13 [12], 9.65 upbm affinity estimate (log intensity, higher = more binding, comparable within an allelic series); in the assay with HOXD13 [13] it was 9.68 upbm affinity estimate (log intensity, higher = more binding, comparable within an allelic series).

For the sequence GCCGACCA, the binding signal with PITX2 is 7.83 upbm affinity estimate (log intensity, higher = more binding, comparable within an allelic series).

For CATGGTAA, in the assay with HOXC9, the binding signal is 11 upbm affinity estimate (log intensity, higher = more binding, comparable within an allelic series).

For the sequence ATGAGAAT, in the assay with HOXA4, the binding signal is 11.2 upbm affinity estimate (log intensity, higher = more binding, comparable within an allelic series). Take ACCCTTAT: the binding signal was 10.8 upbm affinity estimate (log intensity, higher = more binding, comparable within an allelic series) with MSX2 [14] and 10.7 upbm affinity estimate (log intensity, higher = more binding, comparable within an allelic series) with MSX2 [15]. For CTAATCAA, the binding signal with MSX2 [5] was 11 upbm affinity estimate (log intensity, higher = more binding, comparable within an allelic series).

Consider CGCCCACG, for which the binding signal is 9.47 upbm affinity estimate (log intensity, higher = more binding, comparable within an allelic series) with MSX2 [5]; 9.54 upbm affinity estimate (log intensity, higher = more binding, comparable within an allelic series) in the assay with MSX2 [14]; 9.52 upbm affinity estimate (log intensity, higher = more binding, comparable within an allelic series) in the assay with MSX2 [15].
